# Results filed as inconclusive are left out. Where a call stands in place of a potency, no number is given. A number with no mark means an inactive call. The source made the active and inactive calls. The call rests on the fitted dose curve; in most records, active means well fitted inhibition curve with a large enough effect in the repeat runs; inconclusive means weak or mixed curves; inactive means no such curve, though single readings can be large or run the other way.
# Target: Cytochrome P450 3A4 (Homo sapiens) (UniProt P08684)
# Experiment: Cytochrome P450 Family 3 Subfamily A Member 4 (CYP3A4) small molecule antagonists: luciferase reporter qHTS assay (AID 1671201); further: nearly all actives have a fitted effect of over 50% in size
# Conditions: P450-Glo CYP3A4 enzyme, luciferin luminescence, 1 h; series mostly up to 115 µM
# Procedure, shortened: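 Enzyme and proluciferin substrate are mixed with test chemicals for 10 min, then NADPH regeneration system drives turnover for 1 h at room temperature. A detection reagent halts the reaction; luminescence after 20 min gives relative activity.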
# Potency means the concentration at half of the fitted maximal effect.
# Cytochrome P450 3A4 (Homo sapiens), sequence (P08684 whole entry, looked up): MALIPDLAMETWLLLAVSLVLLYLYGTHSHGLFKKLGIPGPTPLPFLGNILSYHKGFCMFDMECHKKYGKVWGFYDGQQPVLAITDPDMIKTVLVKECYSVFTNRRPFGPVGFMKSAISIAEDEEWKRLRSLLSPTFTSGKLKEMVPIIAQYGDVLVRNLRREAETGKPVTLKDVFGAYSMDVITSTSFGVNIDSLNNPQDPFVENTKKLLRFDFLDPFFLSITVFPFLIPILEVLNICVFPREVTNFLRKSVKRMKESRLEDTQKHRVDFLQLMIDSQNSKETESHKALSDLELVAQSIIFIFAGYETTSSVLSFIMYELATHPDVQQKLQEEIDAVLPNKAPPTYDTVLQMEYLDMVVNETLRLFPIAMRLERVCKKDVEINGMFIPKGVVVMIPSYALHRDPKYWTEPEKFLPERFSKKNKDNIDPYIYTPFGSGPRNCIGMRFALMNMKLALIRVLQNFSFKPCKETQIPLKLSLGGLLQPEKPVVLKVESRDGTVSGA
SMILES,Potency,"activity change, negative = inhibition"
OC[C@H]1O[C@@H](OCCc2ccc(O)cc2)[C@H](O)[C@@H](O)[C@@H]1O,inactive,–
CCOC(=O)NCCOc1ccc(Oc2ccccc2)cc1,inactive,–
O=[N+]([O-])c1ccc(NCCO)c(OCCO)c1,inactive,–
CCOc1ccc(N=Nc2ccc(/C=C/c3ccc(N=Nc4ccc(OCC)cc4)cc3S(=O)(=O)O)c(S(=O)(=O)O)c2)cc1,inactive,–
Brc1c2ccccc2c(Br)c2ccccc12,–,1.1% [at 10.5 µM]
CCCCCCCCCc1ccc(OCCOCCO)cc1,8.39 µM (active),–
CCOC(=O)COC(=O)c1cc(Oc2ccc(C(F)(F)F)cc2Cl)ccc1[N+](=O)[O-],inactive,–
CCCCC,inactive,–
CC[N+]1(CC)CCC(=C(c2ccccc2)c2ccccc2)C1C (stereo not drawn),inactive,–
CN1CCN(C(c2ccccc2)c2ccccc2)CC1,inactive,–
CCN(CC)c1ccc2c(-c3ccccc3C(=O)O)c3ccc(=[N+](CC)CC)cc-3oc2c1,12.6 µM (active),–
NCCCN1CCOCC1,inactive,–
CN1C[C@H]2c3ccccc3Oc3ccc(Cl)cc3[C@@H]2C1,inactive,–
COc1ccc(C(=O)Nc2nc3ccccc3c(NCc3ccccc3)c2C#N)cc1,4.48 µM (active),–
O=[N+]([O-])c1cccc(S(=O)(=O)O)c1,36.1 µM (active),–
COc1cc2nc(N(C)CCCNC(=O)C3CCCO3)nc(N)c2cc1OC (stereo not drawn),inactive,–
C/C=C(/C(=C/C)c1ccc(OC(C)=O)cc1)c1ccc(OC(C)=O)cc1,inactive,–
Cc1oc(-c2ccccc2)nc1CCOc1cccc2c1ccn2CCC(=O)O,inactive,–
